For 97 compounds, inhibition results are on record in PubChem BioAssay AID624330 (Southern Research Specialized Biocontainment Screening …, 2012).

SMILES strings stand for the structures. Among all 340,000 compounds or so, about 2,100 (0.62%) were called active. A selection follows. Potency and affinity values are given separately. A number with no mark means an inactive call.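 Rule for the calls: active = first-screen hits whose inhibition reached a set limit at any dose in the follow-up dose series; inconclusive = inhibition above the set first-screen limit but never retested; inactive = the rest.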

Chain of Rac GTPase-activating protein 1 (Homo sapiens) (Q9H0H5 whole entry, looked up): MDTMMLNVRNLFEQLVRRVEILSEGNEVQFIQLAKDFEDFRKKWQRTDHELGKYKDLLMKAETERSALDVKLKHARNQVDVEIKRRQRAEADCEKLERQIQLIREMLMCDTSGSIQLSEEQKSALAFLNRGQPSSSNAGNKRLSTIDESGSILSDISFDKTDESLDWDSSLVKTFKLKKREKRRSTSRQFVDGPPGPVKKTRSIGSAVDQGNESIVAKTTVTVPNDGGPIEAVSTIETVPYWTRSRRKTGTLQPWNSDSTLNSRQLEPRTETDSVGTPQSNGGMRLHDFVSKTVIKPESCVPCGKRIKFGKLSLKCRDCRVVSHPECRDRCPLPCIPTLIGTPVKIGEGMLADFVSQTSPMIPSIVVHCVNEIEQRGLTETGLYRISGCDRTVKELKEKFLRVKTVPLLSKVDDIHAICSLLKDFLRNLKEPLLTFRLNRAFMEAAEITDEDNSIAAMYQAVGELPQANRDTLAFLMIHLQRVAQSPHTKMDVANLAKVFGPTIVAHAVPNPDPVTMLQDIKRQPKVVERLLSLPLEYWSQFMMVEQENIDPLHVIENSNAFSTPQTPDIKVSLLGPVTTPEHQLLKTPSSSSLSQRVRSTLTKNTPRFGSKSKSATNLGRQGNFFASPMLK

The assay has as its target Rac GTPase-activating protein 1 (Homo sapiens) (UniProt Q9H0H5). The assay is described as follows: MgcRacGAP GTPase-activating activity inhibitors, confirmation, biochemical, ADP Hunter fluorescence, primary and confirmatory (AID 624330).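 Note: fluorescence reports GDP produced by GAP-driven GTP hydrolysis.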 The following applies: MgcRacGAP-stimulated Rac1 GTP hydrolysis, at 30 µM, hits give high values, GST-tagged Rac1 F28L mutant substrate.
In the case of `COC(=O)CCCCC(=O)C1C(=O)CC(C)(C)C(C(=O)OC)C1=O` (configuration not stated), the inhibition (usually the change of the read-out against control, counted positive when it falls) was 2.31%. In the case of `CC1(C2CC(C(F)(F)F)n3nc(C(=O)O)cc3N2)CC1` (configuration not stated) it was 5.89%; in that of `O=C(Nc1ccc(C(=O)N2CCCCC2)cc1)c1ccccc1Br`, 3.41%; in that of `COc1ccc(/C=C/C(=O)Oc2ccc(/C=N/NC(=O)c3ccccc3)cc2)cc1OC`, 3.85%. In the case of `O=C(CN1CCN(Cc2ccccc2)CC1)N/N=C/c1cccs1` it was 2.1%; in that of `N/C(Cc1ccc([N+](=O)[O-])cc1)=N\OC(=O)C(c1ccccc1)c1ccccc1`, 8.53%. `NC(CSCc1ccccc1Cl)C(=O)O` (configuration not stated): the inhibition is -0.96%. For the compound `CCc1ccc(OCC(=O)N2CC(C(N)=O)Oc3ccccc32)cc1` (configuration not stated), the inhibition is 4.28%.

Turning to `COc1cc(/C=C(\C#N)C(=O)c2c(C)[nH]c3ccccc23)cc(OC)c1OC`, the inhibition was 15.4%. In the case of `COc1ccc(/C=C(\C#N)c2nc3ccccc3[nH]2)cc1O` it was 18.2%. As to `COc1cc(/C=C(\C#N)c2nc3ccccc3[nH]2)cc(Br)c1OCc1ccc(F)cc1`, the inhibition is 6.53%. Consider `Cc1ccc2nc(/C(C#N)=C/c3ccccc3C(=O)O)[nH]c2c1`, for which the inhibition is 16%. `COc1ccc(/C=C(\C#N)C(=O)c2c(C)[nH]c3ccccc23)cc1OC`: the inhibition is 10.7%. In the case of `COc1cc(/C=C(/C#N)c2nc3ccccc3c(=O)[nH]2)ccc1O` it was 19.3%; in that of `COc1cc(/C=C(\C#N)c2nc3ccccc3[nH]2)cc(Br)c1OCc1ccccc1`, 6.48%; in that of `Cc1cc2nc(/C(C#N)=C/c3ccncc3)[nH]c2cc1C`, 10.2%. As for `O=C(CCn1cnnn1)NC1CCCN(Cc2ccccc2F)C1` (configuration not stated), the inhibition is -0.5%. Take `CN(C)c1ccc(C=NNC(=O)c2cccnc2)cc1`: the inhibition is 1.95%. For the compound `CCCCN(C(=O)c1ccc2c(c1)S(=O)(=O)N=C1CCCCCN12)c1c(N)n(CCCC)c(=O)[nH]c1=O`, the inhibition is -0.05%. Turning to `CC1C(=O)Nc2ccc(S(=O)(=O)NCc3ccc(Cl)cc3)cc2NC1=O` (configuration not stated), the inhibition is 7.58%. As to `Cc1ccc(F)cc1NC(=O)CCOc1ccccc1`, the inhibition is -2.1%. With `CCCc1cc(=O)n2nc(N3CCC(C(=O)NCc4ccco4)CC3)sc2n1`, the inhibition was 4.69%. With `COc1cc2c(cc1NC(=O)c1ccncc1)oc1ccccc12`, the inhibition was 14.9%. As for `C=Cn1cc(CNC[C@H]2O[C@@H](n3ccc(N)nc3=O)[C@H](O)[C@@H]2O)c(C)n1`, the inhibition was 0.77%. Regarding `COc1ccc(CCNS(=O)(=O)c2ccc(-n3cnnn3)cc2)cc1OC`, the inhibition is 4.09%. As to `O=C(Nc1nc2ccccc2[nH]1)Nc1ccccc1F`, the inhibition was -2.47%. Under `CCCc1ccc2oc(C(=O)N3CCCC3)c(C)c2c1` stands 3.8%; under `O=C(NC1CCN(S(=O)(=O)c2ccc(F)cc2)CC1)c1cccc(F)c1`, 4.4%; under `Cc1cc2nc3ccc(N(C)C)cc3nc2cc1N`, 18.1%. For the compound `Cc1ccc(-n2nc3cc(C)c(N)cc3n2)cc1`, the inhibition was 8.27%.

For the compound `CS(=O)(=O)N1CCN(c2ccccc2NC(=O)c2ccc(Cl)cc2)CC1`, the inhibition is 13.8%.

For the compound `O=[N+]([O-])c1ccc(Nc2ccccc2O)c2nonc12`, the inhibition is 19.7%.

Turning to `O=[N+]([O-])c1c(Nc2ccccc2O)cc(Cl)c2nonc12`, the inhibition is 16.1%. Turning to `CN(C)c1cc(Nc2ccc(O)cc2)c([N+](=O)[O-])c2nonc12`, the inhibition was 13.9%. On to `O=[N+]([O-])c1ccc2nonc2c1Nc1ccccc1`, for which the inhibition is 5.91%. As to `CC(=O)c1ccc(Nc2ccc([N+](=O)[O-])c3nonc23)cc1`, the inhibition is 4.9%. Under `O=[N+]([O-])c1c(Nc2ccc(O)cc2)cc(Cl)c2nonc12` stands 16.8%; under `Cn1c(/N=C/c2ccccc2[N+](=O)[O-])nc2ccccc21`, 2.88%; under `CC(=O)N1CCC(N(CCN2CCOCC2)C(=S)Nc2cc(C)cc(C)c2)CC1`, 9.32%. Take `Cc1ccc2cc(CN(CC(C)C)S(=O)(=O)c3cccc4nonc34)c(=O)[nH]c2c1`: the inhibition is 9.22%. Under `CC(/C=C/C=C/c1ccccc1)=N/NC(=O)C(O)c1ccccc1` (configuration not stated) stands 13.5%; under `C=COCCCNc1ncnc2sc(-c3ccccc3)cc12`, 23.7%. `OCCOCCNc1ncnc2sc(-c3ccccc3)cc12`: the inhibition was 23%. Regarding `O=C(NCCCN1CCCC1)c1ccc2c(c1)N(Cc1ccc(F)cc1)C(=O)c1ccccc1S2=O` (configuration not stated), the inhibition was 6.31%.

Regarding `CSc1n[nH]c(NCc2ccc(C)cc2)n1`, the inhibition is -0.45%.

As to `CC(C)(C)c1nc(N)nc(=O)[nH]1`, the inhibition was 4.68%. On to `Nc1nc(N)c2[nH]c(-c3ccccc3)nc2n1`, for which the inhibition is 6.78%.

For `COc1cc(O)c2c(c1)COC2=O`, the inhibition is 4.96%. For `C=CCc1cc(OC)ccc1OCCON1C(=O)CCC1=O`, the inhibition was 8.6%. As for `CN(C)c1cccc(C(=O)OCC(=O)NC(=O)NCc2ccccc2)c1`, the inhibition was -0.47%. `CCOC(=O)c1cnc(Nc2ccccc2)nc1C(F)(F)F`: the inhibition is 1.7%. Turning to `Cc1c(N=Cc2ccc(-c3ccc(Cl)cc3)o2)c(=O)n(-c2ccccc2)n1C`, the inhibition was 3.54%.

With `O=C(Cc1cccc(C(F)(F)F)c1)OCN1C(=O)c2ccccc2C1=O`, the inhibition is 4.25%. Consider `CCCCCC(=O)Nc1cc(S(=O)(=O)N2CCCCC2)ccc1N1CCCCC1`, for which the inhibition was 9.51%.

On to `CCS(=O)(=O)c1ccc(O)c(NC(=O)CCCC(=O)O)c1`, for which the inhibition is 13.8%. In the case of `Cc1ccc(-c2nc(CS(=O)(=O)CC(=O)NCc3cccc(F)c3)c(C)o2)cc1`, the inhibition is 7.24%. Under `CC#C[C@@H](CC)c1ccc2ccn(C)c2c1` stands 9.11%. For the compound `O=C1c2c(O)cccc2C(C2OC(CO)[C@@H](O)[C@H](O)[C@H]2O)c2cc(CO)cc(O)c21` (some centres not stated), the inhibition is 11.8%. As to `O=C1c2cc(CO)cc(O)c2C(=O)c2c(O[C@@H]3OC(CO)[C@@H](O)[C@@H](O)[C@@H]3O)cccc21` (some centres not stated), the inhibition was 7.99%. Regarding `Cc1ccc2c(C(=O)N3CCN(c4ccccc4)CC3)cc(-c3cccnc3)nc2c1C`, the inhibition was 6.48%. Under `COC(=O)CC1SC(=O)NC1=Nc1ccc(C)cc1` (configuration not stated) stands 8.37%; under `COC(=O)CC1SC(=O)NC1=Nc1ccc(OC)cc1` (configuration not stated), 6.86%. On to `Cc1cc(Nc2ccccc2Cl)n2nnnc2n1`, for which the inhibition was 2.54%. Turning to `COC(=O)CSc1nc(N)c2c3c(sc2n1)C(c1ccccc1)SC(c1ccccc1)C3` (configuration not stated), the inhibition was 6.76%.

On to `O=C1C(=C(O)c2ccccc2)C(=O)c2ccccc21`, for which the inhibition is 8.92%. Under `O=C1C(=O)c2ccc(-c3ccccc3)cc2-c2ccccc21` stands 7.95%; under `COc1ccc(N(CC(=O)Nc2ccccc2F)S(=O)(=O)c2ccc(OC)c(OC)c2)cc1`, -10.3%; under `COc1ccc(C(=O)Nc2cccc3nc(C)ccc23)cc1OC`, 12.2%. In the case of `Cc1ccc(C(=O)c2coc3ccc(O)c(Cl)c23)cc1`, the inhibition is 16%. Take `CN(C)Cc1c(O)ccc2occ(C(=O)c3ccccc3)c12`: the inhibition is 6.64%.

For the compound `COc1ccc(NC(=O)COc2ccc3c(c2)OCO3)cc1`, the inhibition is 6.39%. Consider `COc1cccc(CN2CC(C(=O)NC3CCCCCC3)CCC2=O)c1` (configuration not stated), for which the inhibition was 2.79%. As to `CC(C)c1ccccc1OCC(O)CN(CC(O)COc1cccc2ccccc12)C(C)C` (configuration not stated), the inhibition is 4.64%.

`CCN(CCNCC(O)COCc1ccc(Cl)cc1)c1cccc(C)c1` (configuration not stated): the inhibition was 31.7%.

For `C=CCOc1ccc(C(=O)Nc2ncn[nH]2)cc1`, the inhibition was 4.62%.

In the case of `COc1ccc(NC(=O)C2CCCO2)cc1OC` (configuration not stated), the inhibition was 10.4%. In the case of `COc1ccc([C@@H](OC)[C@@]2(Cc3ccc(O)cc3)N=C(N)N(C)C2=O)cc1` it was 0.02%; in that of `COc1ccc(NC(=O)c2ccccc2NC(=O)C2CCCO2)cc1` (configuration not stated), 10.5%; in that of `CC(=Nc1ccccc1)c1sc2ccccc2c1O`, 19.1%. In the case of `CC(=Nc1ccc(C)cc1)c1sc2ccccc2c1O` it was 2.37%; in that of `O=c1[nH]c(SCc2ccccc2)nc2ccsc12`, 6.38%. For the compound `O=C(NCc1ccccc1)/C(=C/c1ccccc1)NC(=O)c1ccco1`, the inhibition was 2.6%. Under `O=C(NCc1ccccc1)/C(=C\c1ccccc1)NC(=O)c1ccco1` stands 6.99%. With `COc1ccc(NC(=S)N2CCNC(=O)C2CC(=O)Nc2ccc(C)cc2)cc1` (configuration not stated), the inhibition was 15.2%. Under `O=C(CCN1CCCCC1)N/N=C/c1ccc(Br)cc1` stands 7.98%; under `COc1ccc(Br)cc1/C=N/NC(=O)CN1CCCCC1`, 14.3%. In the case of `NNC(=O)CCN1CCN(C(c2ccccc2)c2ccccc2)CC1` it was -8.98%; in that of `COc1cc(/C=N/NC(=O)CCN2CCN(c3ccccc3)CC2)cc(OC)c1OC`, 4.52%. Regarding `COc1ccc(/C=N/NC(=O)CN2CCCC2)cc1`, the inhibition was -0.98%. In the case of `COc1ccc(/C=N\NC(=O)CCN2CCN(c3ccccc3)CC2)cc1OC` it was 7.5%. As to `COc1ccc(OC)c(/C=N/NC(=O)CCN2CCN(C(c3ccccc3)c3ccccc3)CC2)c1`, the inhibition is -2.42%. On to `O=C(CCN1CCN(C(c2ccccc2)c2ccccc2)CC1)N/N=C/c1ccc(O)cc1O`, for which the inhibition was 30.9%. With `CN(C)CCN(Cc1ccco1)S(=O)(=O)c1csc(C(N)=O)c1`, the inhibition was 4.25%. For the compound `O=C(c1ccccn1)N1CCN(C(=O)c2ccccn2)CC1`, the inhibition was 3.69%. In the case of `O=C(c1ccc(OC2CCN(CCCc3ccccc3)CC2)cc1)N1CCCC1`, the inhibition is 3.48%. Under `NC(=O)NCC1CC1` stands 4.2%.

In the case of `O=C(OCC(=O)N1N=C(c2ccc(Cl)cc2)CC1c1ccco1)c1ccccc1O` (configuration not stated), the inhibition is 3.05%.
